Results as given in PMC7862700, “An all-to-all approach to the identification of sequence-specific readers for epigenetic DNA modifications on cytosine”.

Tests used:
Assay in all cases: DAPPL (digital affinity profiling via proximity ligation, sequencing); 10 mM Tris-HCl pH 7.5, 50 mM NaCl, 1 mM DTT, 4% glycerol, room temperature, 30 min; GST-TFs on glutathione beads, 16-mer random dsDNA library, 0.1% formaldehyde crosslink after washing; high values mean tight binding
[1] = target: T1, FEV (Homo sapiens, UniProt Q99581 1-238); settings: protein: recombinant; tags: N-terminal GST; dsDNA, one strand shown
T1 sequence: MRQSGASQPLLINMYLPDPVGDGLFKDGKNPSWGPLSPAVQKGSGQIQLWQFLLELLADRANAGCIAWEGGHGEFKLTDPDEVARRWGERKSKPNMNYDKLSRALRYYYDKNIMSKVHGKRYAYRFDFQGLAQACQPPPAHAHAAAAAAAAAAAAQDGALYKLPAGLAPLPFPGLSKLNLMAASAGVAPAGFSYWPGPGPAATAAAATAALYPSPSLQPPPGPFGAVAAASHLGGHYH
How it was run: (§1)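 Human transcription factors fused to GST were expressed in yeast, captured on glutathione beads, given DNA barcodes and pooled with a GST-only negative control. Pools were incubated with 200 nmole of a 16-mer random double-stranded DNA library in Tris/NaCl/DTT/glycerol buffer at room temperature for 30 min. They were then washed, crosslinked with 0.1% formaldehyde, proximity-ligated (BsaI/T4 ligase, 1 h, 37 °C), PCR-amplified and sequenced on an Illumina NextSeq500. Binding signal is each 6-mer's read frequency for a factor divided by its frequency for the GST control.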

[2] = target: ETV5 (Homo sapiens, UniProt P41161 1-510); settings: protein: recombinant; tags: N-terminal GST; dsDNA, one strand shown
How it was run: as §1

[3] = target: HSF1 (Homo sapiens, UniProt Q00613 1-529); settings: protein: recombinant; tags: N-terminal GST; chain copies: 3; dsDNA, one strand shown
How it was run: as §1

[4] = target: T2, SPIC (Homo sapiens, UniProt Q8N5J4 1-248); settings: protein: recombinant; tags: N-terminal GST; dsDNA, one strand shown
T2 sequence: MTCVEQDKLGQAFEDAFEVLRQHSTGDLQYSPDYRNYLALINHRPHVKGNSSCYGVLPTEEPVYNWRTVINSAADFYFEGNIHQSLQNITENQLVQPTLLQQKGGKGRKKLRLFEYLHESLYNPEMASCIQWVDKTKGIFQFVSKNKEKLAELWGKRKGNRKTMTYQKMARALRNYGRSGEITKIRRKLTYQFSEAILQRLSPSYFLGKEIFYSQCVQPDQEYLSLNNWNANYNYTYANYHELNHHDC
How it was run: as §1

[5] = target: ELF4 (Homo sapiens, UniProt Q99607 1-663); settings: protein: recombinant; tags: N-terminal GST; dsDNA, one strand shown
How it was run: as §1

[6] = target: T3, ELK4 (Homo sapiens, UniProt P28324-2 1-405); settings: protein: recombinant; tags: N-terminal GST; dsDNA, one strand shown
T3 sequence: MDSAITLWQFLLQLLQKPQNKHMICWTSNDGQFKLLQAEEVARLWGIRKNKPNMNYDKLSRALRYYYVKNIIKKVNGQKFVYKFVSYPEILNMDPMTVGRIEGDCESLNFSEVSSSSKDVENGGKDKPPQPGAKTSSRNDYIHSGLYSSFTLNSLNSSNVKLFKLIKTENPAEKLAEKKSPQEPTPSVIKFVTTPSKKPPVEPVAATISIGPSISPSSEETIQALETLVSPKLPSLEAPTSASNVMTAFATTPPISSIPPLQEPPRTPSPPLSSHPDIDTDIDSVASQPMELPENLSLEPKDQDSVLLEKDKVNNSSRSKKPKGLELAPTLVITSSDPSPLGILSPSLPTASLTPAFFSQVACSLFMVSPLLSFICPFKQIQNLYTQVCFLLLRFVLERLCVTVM
How it was run: as §1

[7] = target: T4, ETV2 (Homo sapiens, UniProt O00321 1-342); settings: protein: recombinant; tags: N-terminal GST; dsDNA, one strand shown
T4 sequence: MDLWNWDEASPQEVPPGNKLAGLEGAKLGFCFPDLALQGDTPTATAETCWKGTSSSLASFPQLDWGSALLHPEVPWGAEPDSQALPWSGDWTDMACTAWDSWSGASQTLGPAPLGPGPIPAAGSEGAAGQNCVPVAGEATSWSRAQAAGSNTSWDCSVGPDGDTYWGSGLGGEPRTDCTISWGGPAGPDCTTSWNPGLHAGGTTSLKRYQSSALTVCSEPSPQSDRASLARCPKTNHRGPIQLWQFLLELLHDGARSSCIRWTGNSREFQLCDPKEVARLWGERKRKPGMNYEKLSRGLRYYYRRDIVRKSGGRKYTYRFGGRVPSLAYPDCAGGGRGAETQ
How it was run: as §1

[8] = target: T5, ELF3 (Homo sapiens, UniProt P78545 1-371); settings: protein: recombinant; tags: N-terminal GST; dsDNA, one strand shown
T5 sequence: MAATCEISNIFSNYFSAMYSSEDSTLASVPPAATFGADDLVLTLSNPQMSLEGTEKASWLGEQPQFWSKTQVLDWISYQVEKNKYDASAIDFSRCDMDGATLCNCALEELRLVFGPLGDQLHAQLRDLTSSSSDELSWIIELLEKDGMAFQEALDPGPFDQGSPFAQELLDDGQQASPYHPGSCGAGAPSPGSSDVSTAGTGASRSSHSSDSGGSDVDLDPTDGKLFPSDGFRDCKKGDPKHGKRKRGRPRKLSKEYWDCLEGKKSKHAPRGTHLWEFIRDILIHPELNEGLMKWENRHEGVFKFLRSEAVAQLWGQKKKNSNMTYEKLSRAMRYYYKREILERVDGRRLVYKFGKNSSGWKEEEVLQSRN
How it was run: as §1

[9] = target: CRX (Homo sapiens, UniProt O43186 1-299); settings: protein: recombinant; tags: N-terminal GST; dsDNA, one strand shown
How it was run: as §1

Chain of CRX (O43186 whole entry): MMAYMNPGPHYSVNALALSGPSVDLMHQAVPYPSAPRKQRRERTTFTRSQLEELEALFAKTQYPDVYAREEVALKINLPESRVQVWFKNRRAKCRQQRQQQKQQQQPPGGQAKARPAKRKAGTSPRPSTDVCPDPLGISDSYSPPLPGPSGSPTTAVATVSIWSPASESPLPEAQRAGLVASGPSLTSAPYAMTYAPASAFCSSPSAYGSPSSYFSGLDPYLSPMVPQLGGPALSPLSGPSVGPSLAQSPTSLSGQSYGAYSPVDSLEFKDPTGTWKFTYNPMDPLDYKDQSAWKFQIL
Chain of ELF4 (Q99607 whole entry): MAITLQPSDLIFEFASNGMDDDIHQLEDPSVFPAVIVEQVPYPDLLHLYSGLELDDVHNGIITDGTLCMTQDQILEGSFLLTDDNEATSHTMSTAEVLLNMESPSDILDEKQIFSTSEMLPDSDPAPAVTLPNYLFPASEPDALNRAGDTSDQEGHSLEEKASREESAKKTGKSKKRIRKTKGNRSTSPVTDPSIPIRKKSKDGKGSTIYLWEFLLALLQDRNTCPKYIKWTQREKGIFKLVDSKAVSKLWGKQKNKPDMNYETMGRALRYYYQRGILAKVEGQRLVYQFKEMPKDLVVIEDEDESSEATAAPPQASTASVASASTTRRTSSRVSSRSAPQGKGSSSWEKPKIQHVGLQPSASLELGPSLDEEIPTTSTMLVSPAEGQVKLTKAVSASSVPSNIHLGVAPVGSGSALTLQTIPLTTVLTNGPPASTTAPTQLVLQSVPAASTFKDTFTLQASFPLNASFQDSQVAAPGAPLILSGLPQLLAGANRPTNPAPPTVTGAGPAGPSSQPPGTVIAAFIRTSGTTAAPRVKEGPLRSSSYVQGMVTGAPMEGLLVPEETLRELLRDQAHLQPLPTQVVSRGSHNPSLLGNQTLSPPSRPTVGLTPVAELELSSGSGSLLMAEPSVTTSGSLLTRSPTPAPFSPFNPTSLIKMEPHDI
Chain of ETV5 (P41161 whole entry): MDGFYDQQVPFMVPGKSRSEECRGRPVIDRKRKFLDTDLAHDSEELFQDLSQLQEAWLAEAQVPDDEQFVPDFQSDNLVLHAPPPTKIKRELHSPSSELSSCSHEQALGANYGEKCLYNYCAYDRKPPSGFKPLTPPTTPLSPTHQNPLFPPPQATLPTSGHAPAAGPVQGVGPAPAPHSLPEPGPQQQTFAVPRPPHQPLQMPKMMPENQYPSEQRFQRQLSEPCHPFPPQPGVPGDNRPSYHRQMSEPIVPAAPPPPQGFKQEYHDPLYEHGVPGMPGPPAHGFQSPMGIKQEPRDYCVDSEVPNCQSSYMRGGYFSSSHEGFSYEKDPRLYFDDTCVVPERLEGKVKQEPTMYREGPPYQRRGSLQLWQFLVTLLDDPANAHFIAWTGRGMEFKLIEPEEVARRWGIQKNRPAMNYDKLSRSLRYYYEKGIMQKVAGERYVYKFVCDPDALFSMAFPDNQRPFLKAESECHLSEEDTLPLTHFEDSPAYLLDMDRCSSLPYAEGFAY
Chain of HSF1 (Q00613 whole entry): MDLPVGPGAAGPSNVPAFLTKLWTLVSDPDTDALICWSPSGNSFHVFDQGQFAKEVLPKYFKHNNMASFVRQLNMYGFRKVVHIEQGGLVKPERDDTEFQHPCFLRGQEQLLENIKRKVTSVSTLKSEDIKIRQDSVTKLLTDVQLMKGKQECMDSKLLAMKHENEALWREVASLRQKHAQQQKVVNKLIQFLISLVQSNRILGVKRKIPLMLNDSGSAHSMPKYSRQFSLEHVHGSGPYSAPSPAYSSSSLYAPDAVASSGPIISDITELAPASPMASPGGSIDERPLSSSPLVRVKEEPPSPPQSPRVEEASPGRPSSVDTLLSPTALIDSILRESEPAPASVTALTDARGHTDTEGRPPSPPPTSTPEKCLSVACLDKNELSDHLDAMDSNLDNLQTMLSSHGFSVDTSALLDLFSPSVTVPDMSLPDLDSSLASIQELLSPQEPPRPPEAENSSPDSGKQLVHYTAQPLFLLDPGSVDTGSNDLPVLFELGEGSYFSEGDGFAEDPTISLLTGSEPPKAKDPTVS

Sequence: CTTAAC
- binding signal [1]: 1.27 fold enrichment (6-mer frequency, TF over GST control)
- binding signal [2]: 1.26 fold enrichment (6-mer frequency, TF over GST control)
- binding signal [3]: 1.72 fold enrichment (6-mer frequency, TF over GST control)
- binding signal [4]: 1.18 fold enrichment (6-mer frequency, TF over GST control)
- binding signal [5]: 1.28 fold enrichment (6-mer frequency, TF over GST control)
- binding signal [6]: 1.34 fold enrichment (6-mer frequency, TF over GST control)
- binding signal [7]: 1.25 fold enrichment (6-mer frequency, TF over GST control)
- binding signal [8]: 1.36 fold enrichment (6-mer frequency, TF over GST control)
- binding signal [9]: 2.4 fold enrichment (6-mer frequency, TF over GST control)
